# Article PMC5540273 (PLoS ONE, 2017)
# Columns and labels:
# Settings in all cases: concentration: 1 μM, replicates: in singlicate; n = 1
# NEK11 = system: NEK11
# NEK1 = system: NEK1
# NEK2 = system: NEK2
# NEK3 = system: NEK3
# NEK4 = system: NEK4
# NEK5 = system: NEK5
# NEK6 = system: NEK6
# NEK7 = system: NEK7
# NEK9 = system: NEK9
# NIK = system: T1, NIK
# T1 construct: gene MAP3K14
# NIM1 = system: T2, NIM1
# T2 construct: gene MGC42105
# NLK = system: NLK
# OSR1 = system: T3, OSR1
# T3 construct: gene OXSR1
# PAK1 = system: PAK1
# PAK2 = system: PAK2
# PAK3 = system: PAK3
# PAK4 = system: PAK4
# PAK6 = system: PAK6
# PAK7 = system: PAK7
# PCTK1 = system: T4, PCTK1
# T4 construct: gene CDK16
# 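Also: KINOMEscan kinase panel screen.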
Structure (SMILES),%Inh (NEK11) [%],%Inh (NEK1) [%],%Inh (NEK2) [%],%Inh (NEK3) [%],%Inh (NEK4) [%],%Inh (NEK5) [%],%Inh (NEK6) [%],%Inh (NEK7) [%],%Inh (NEK9) [%],%Inh (NIK) [%],%Inh (NIM1) [%],%Inh (NLK) [%],%Inh (OSR1) [%],%Inh (PAK1) [%],%Inh (PAK2) [%],%Inh (PAK3) [%],%Inh (PAK4) [%],%Inh (PAK6) [%],%Inh (PAK7) [%],%Inh (PCTK1) [%]
CN1CCN(Cc2cccc(-c3ccc4c(Nc5ccc(Oc6ccccc6)cc5)ccnc4c3)c2)CC1 [GW578342],28,0,0,3,0,0,0,0,16,24,22,41,4,16,0,29,0,0,0,0
CCCCc1nn2ncccc2c1-c1ccnc(Nc2ccc(N3CCN(C)CC3)cc2)n1 [GW684941],62,0,53,9,14,0,0,0,0,11,47,54,12,23,0,0,0,48,1,26
Cn1cc(-c2ccc3c(c2)CCN3C(=O)Cc2cccc(F)c2)c2c(N)ncnc21 [GSK2603358],8,31,73,11,22,28,0,0,0,23,24,0,37,0,0,31,0,0,0,4
O=c1[nH]cc(-c2ccc(N3CCOCC3)cc2)c2sc(-c3cn[nH]c3)cc12 [GSK2276055],0,19,19,16,0,0,0,39,53,17,30,0,1,8,26,0,0,17,31,4
Cl.c1ccc(-c2ccc3c(Nc4ccc5[nH]ccc5c4)ccnc3c2)nc1 [GW440138],0,0,0,9,0,0,0,0,0,24,29,36,4,0,0,0,0,0,0,0
Cc1ccc(C(=O)Nc2ccc(Nc3ccnc4cc(-c5nccs5)ccc34)cc2O)cc1.Cl [GW494702],40,0,0,0,3,0,0,0,0,12,19,0,6,0,0,9,1,0,0,0
COc1cc(Nc2nccc(-c3c(-c4cccc(NC(=O)c5c(F)cccc5F)c4)nn4ccccc34)n2)cc(OC)c1OC [GSK323521],0,8,78,0,34,22,25,33,48,19,39,0,4,11,5,44,9,7,6,3
CN(C)S(=O)(=O)c1cc(-c2ccc3nccc(-c4cccc(S(N)(=O)=O)c4)c3c2)cnc1N [GSK1669921],0,0,34,0,10,0,0,31,32,3,11,4,0,7,21,39,1,3,0,5
C[C@@H](Oc1cc(-n2cnc3cc(-c4ccnc(NCCS(C)(=O)=O)c4)ccc32)sc1C(N)=O)c1ccccc1Cl [GSK907232],0,72,98.8,3,0,89,4,12,74,0,69,14,20,6,32,26,0,0,0,7
Cc1occc1-c1ncc(OC[C@@H](N)Cc2c[nH]c3ccccc23)cc1-c1ccc2[nH]nc(C)c2c1.O=C(O)C(F)(F)F [GSK682037],0,24,0,0,0,24,0,0,8,78,33,39,8,97.5,68,32,2,15,36,0
